{
  "source": "the supplement of paper PMC7366291",
  "note": "Where a name gives a salt, the structure may show the parent alone. ± gives the standard deviation of the averaged measurements.",
  "data": [
    {"system": "Danio rerio Tg(wt1b:EGFP) embryo, pronephros", "test": "pronephric angle neck segment to proximal convoluted tubule (mean of left and right), fold change vs DMSO control; higher = larger pronephric angle", "settings": "25 µM; exposure: 24-48 hpf", "procedure,_shortened": "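Dechorionated Tg(wt1b:EGFP) zebrafish embryos were treated with 25 μM compound in 0.5% DMSO, in HEPES-buffered E3 with 0.003% PTU, from 24 to 48 hpf at 28.5°C. On maximum projections of dorsal pronephros images, 16 hand-placed reference points in Fiji gave distances and angles, and values more than 2 SD from the feature mean were left out. Results are fold changes over the mean of same-day DMSO-treated embryos.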", "values": [
      {"compound": "O=P1(NCCCl)OCCCN1CCCl", "note": "(configuration not stated) [Ifosfamide]", "pronephric angle neck segment": "1.06 ± 0.023"},
      {"compound": "CC[C@@H](CO)NC(=O)[C@@H]1C=C2c3cccc4[nH]cc(c34)C[C@H]2N(C)C1", "note": "[Methylergometrine maleate]", "pronephric angle neck segment": "1.05 ± 0.031"},
      {"compound": "CNC(C)(C)Cc1ccccc1", "note": "[Mephentermine hemisulfate]", "pronephric angle neck segment": "0.991 ± 0.081"},
      {"compound": "CCC1(C)CC(=O)NC(=O)C1", "note": "[Bemegride]", "pronephric angle neck segment": "0.968 ± 0.027"},
      {"compound": "CN(C)C(=O)Oc1cc(OC(=O)N(C)C)cc(C(O)CNC(C)(C)C)c1", "note": "(configuration not stated) [Bambuterol hydrochloride]", "pronephric angle neck segment": "1.01 ± 0.021"},
      {"compound": "C[C@]12CC[C@@H](O)C[C@H]1CC[C@@H]1[C@@H]2CC[C@]2(C)C(=O)CC[C@@H]12", "note": "[3-alpha-Hydroxy-5-beta-androstan-17-one]", "pronephric angle neck segment": "1 ± 0.013"},
      {"compound": "CCC(COC(=O)c1cc(OC)c(OC)c(OC)c1)(c1ccccc1)N(C)C", "note": "(configuration not stated) [Trimebutine]", "pronephric angle neck segment": "1.01 ± 0.012"},
      {"compound": "COc1ccc2c(c1)[C@]13CCCC[C@@H]1[C@H](C2)N(C)CC3", "note": "[Dextromethorphan hydrobromide monohydrate]", "pronephric angle neck segment": "1.04 ± 0.036"},
      {"compound": "CC(=O)O[C@H]1C[C@@H]2CC[C@@H]3[C@H](CC[C@@]4(C)[C@H]3C[C@H]([N+]3(C)CCCCC3)[C@@H]4OC(C)=O)[C@@]2(C)C[C@@H]1[N+]1(C)CCCCC1", "note": "[Pancuronium bromide]", "pronephric angle neck segment": "0.955 ± 0.047"},
      {"compound": "C#C[C@]1(O)CC[C@H]2[C@@H]3CCC4=CC(=O)CCC4=C3C=C[C@@]21CC", "note": "[Gestrinone]", "pronephric angle neck segment": "1.03 ± 0.038"},
      {"compound": "COc1ccc(CN2CCNCC2)c(OC)c1OC", "note": "[Trimetazidine dihydrochloride]", "pronephric angle neck segment": "0.982 ± 0.044"},
      {"compound": "CN1[C@@H]2CC[C@H]1C[C@@H](OC(=O)[C@H](CO)c1ccccc1)C2", "note": "[Hyoscyamine (L)]", "pronephric angle neck segment": "0.999 ± 0.012"}
    ]}
  ]
}
